HPGD inh – inhibitors of human 15-hydroxyprostaglandin dehydrogenase (HPGD); purified HPGD, NADH fluorescence kinetic, PGE2 substrate; Potency, µM, hits mostly inhibitors; hit rate 4.3% among 150,000; AID 894
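NADH formation kinetics: reaction with 30 uM PGE2 and 1 mM NAD+ (final), 20 nM enzyme, Tris-HCl pH 8 with Tween 20, after 15 min compound preincubation at room temperature. Fluorescence change, last versus first of five reads.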
ALDH1A1 inh – ALDH1A1 (human) enzyme inhibition; Purified ALDH1A1, NADH fluorescence, propionaldehyde substrate; hit rate 7.3% among 220,000; Potency, µM (series often up to 75.3 µM), usual class: inhibitors
Target sequence (P00352 whole entry, looked up): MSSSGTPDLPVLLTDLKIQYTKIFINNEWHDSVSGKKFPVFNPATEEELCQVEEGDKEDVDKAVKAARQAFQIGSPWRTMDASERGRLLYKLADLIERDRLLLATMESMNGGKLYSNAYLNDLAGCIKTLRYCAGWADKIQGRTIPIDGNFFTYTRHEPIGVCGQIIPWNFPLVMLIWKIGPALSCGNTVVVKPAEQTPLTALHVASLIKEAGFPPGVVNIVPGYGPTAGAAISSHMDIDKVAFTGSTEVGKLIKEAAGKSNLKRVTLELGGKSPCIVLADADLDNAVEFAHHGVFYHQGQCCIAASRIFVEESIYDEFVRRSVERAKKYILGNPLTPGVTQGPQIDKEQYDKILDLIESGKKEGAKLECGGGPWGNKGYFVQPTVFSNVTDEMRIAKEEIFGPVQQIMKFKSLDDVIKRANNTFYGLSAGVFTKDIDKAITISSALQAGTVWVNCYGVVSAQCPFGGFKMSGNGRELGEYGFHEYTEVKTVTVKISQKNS
IMPase inh – membrane-permeable compound that blocks inositol monophosphatase | P97697 | CHO-M1 cells, IP1 accumulation, HTRF TR-FRET ratio | inhibition (IP1 accumulation), % at 46.1 µM | 120,000 tested, under 10 active | AID 901; active means well fitted curve in the direction sought with a large enough effect in the signal ratio, not every such curve was filed as active; inconclusive means small, poorly fitted or top-dose-only effect, or a change in a side signal; inactive means no such curve, though single readings can be large or run the other way; the % refers to the signal ratio;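 further: cells stimulated with carbachol in lithium chloride buffer; higher means more IMPase inhibition seen as more IP1 and lower FRET ratio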
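Elevated IP1 in lysates lowers TR-FRET signal (665/620 ratio and 620 channel reported). Cells were CHO-M1, given carbachol (50 uM as added) plus 50mM LiCl, pH 7.4, 30 min, 37C; compounds titrated up to 46 uM; AC50 by Hill equation.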
Hits are given with their value; - = inactive; ? = inconclusive; . = no result given; [ ] = dose if it differs, or a comment. In the library only some 9% were active in any assay of this set; here they are far more common. Unless noted, the call rests on the fitted dose curve; in most records, active means well fitted inhibition curve with a large enough effect (not every such curve was filed as active); inconclusive means small, poorly fitted or top-dose-only effect, or another doubt; inactive means no such curve, though single readings can be large or run the other way.

SMILES | HPGD inh | ALDH1A1 inh | IMPase inh
N#Cc1c(OCC(=O)c2ccccc2)nc2c(c1-c1ccco1)CCc1ccccc1-2 | ? | ? | -[0.369 µM]
COc1ccc(N(CC(O)Cn2nnc3ccccc32)S(=O)(=O)c2ccc(C)cc2)cc1 (stereo not drawn) | - | ? | -
CCC(CC)C(=O)Nc1cccc(C(=O)Nc2ccc3c(c2)OCO3)c1 | - | 13µM | -
O=C(CNC(=O)C1CCCCC1)Nc1cc(Cl)ccc1Cl | - | - | .
CCOc1ccc(C2CC(c3cccc(OC)c3)Nc3ncnn32)cc1 (stereo not drawn) | - | - | -
C=CCNC(=O)COc1cc(C)ccc1C | - | - | .
COc1ccc(OC)c(-n2c(SCC(=O)Nc3cccc(S(N)(=O)=O)c3)nc3ccccc3c2=O)c1 | . | - | .
CN(CC(=O)Nc1cccc(F)c1)C(=O)CCCc1cccs1 | . | - | -
COc1ccc(N/C=C2/CCCCC2=O)cc1 | 25µM | 11µM | -
Cc1sc2nc(CSc3ccccc3)nc(N3CCC(C(N)=O)CC3)c2c1C | . | - | .
C=CCN(c1ccccc1)S(=O)(=O)c1ccc(Cl)c(C(=O)OCC(=O)c2[nH]c(C)c(C(C)=O)c2C)c1 | - | - | .
Cc1cccc(N/C=C(\[N+](=O)[O-])S(=O)(=O)c2ccccc2)c1C | . | 25.1µM | .
COc1ccc(-n2c(CN3CCC(C(N)=O)CC3)nc3ccc([N+](=O)[O-])cc3c2=O)c(OC)c1 | . | 9.46µM | .
CC(=O)Nc1ccc(S(=O)(=O)N/N=C/c2ccc(C)s2)cc1 | - | ? | .
O=C1NC(=O)/C(=C/C(=O)N2CCOCC2)S1 | . | - | .
Cc1ccccc1-c1coc2cc(O)ccc2c1=O | ? | ? | -
CCOC(=O)c1nn(-c2ccc(C)c(C)c2)c(=O)c2c(N)scc12 | . | - | -
CC1CCc2nn(CC(=O)NC3CCCC(C)C3C)cc2C1 (stereo not drawn) | 14µM | - | -
C[N+]1(CCC[N+]2(C)C[C@H]3[C@H](C2)[C@H]2C=C[C@@H]3CC2)CCOCC1 (stereo partly drawn) | 3.2µM | -[13.5 µM] | .
C/C(N)=C(/C#N)C(=O)CSc1nnnn1-c1ccc(C)cc1C | - | ? | -
O=C(Nc1ccc(N2CCOCC2)cc1)c1cccc(S(=O)(=O)N2CCC(Cc3ccccc3)CC2)c1 | - | - | -
CN(C)S(=O)(=O)N(CC(=O)N1CCN(c2ccccc2)CC1)c1ccccc1 | . | - | .
FCCCOc1ccc(CN2CCN(c3ccccc3F)CC2)cc1 | . | - | .
O=C(CN1CCSC1=NCc1ccccc1)c1ccc(Cl)c(Cl)c1 | - | 13µM | -
O=C(/C=C/c1ccc(O)cc1)c1ccccc1O | ? | 20µM | .
SMILES | HPGD inh | ALDH1A1 inh | IMPase inh
CCCSc1nc(SCC(=O)NCc2ccccc2)c2c3c(sc2n1)COC(C)(CC)C3 (stereo not drawn) | - | - | -
Cc1sc2ccc3sccc3c2[n+]1C | . | - | .
Cc1ccc(NC(=O)c2cc(-n3cnnc3)ccc2Cl)cc1 | - | - | -
CCCCSc1nc(SCC(=O)NCc2ccco2)c2c3c(sc2n1)COC(C)(CC)C3 (stereo not drawn) | - | 22.4µM | -
COC(=O)c1sc(NC(C)=O)c(C(=O)OC)c1C | 31.6µM | ? | -
N#C/C(=C\c1coc2ccccc2c1=O)C(N)=S | . | 32µM | .
COc1ccc(/C=N/NC(=O)c2nn(-c3ccc(Cl)cc3)c(=O)c3c(N)scc23)cc1 | 11µM | 6.3µM | -
CCOc1ccc(N2C(=O)CC(N(Cc3ccco3)C(C)=O)C2=O)cc1 (stereo not drawn) | . | 20µM | .
CCCN1C(=O)/C(=C/c2ccc(N3CCCC3)c(C)c2)NC1=S | - | 0.224µM | -
O=S(=O)(c1ccc(Cl)c(C(F)(F)F)c1)N1CCN(CC(O)COCC2CCCO2)CC1 (stereo not drawn) | - | ? | -
CCOc1ccccc1OC(=O)c1cc2ccccc2oc1=O | . | - | .
O=C(NCCc1cn2ccccc2n1)C1CCCCC1 | ? | ? | -
Cc1ccc(NC(=S)NCC2CCCO2)cc1C (stereo not drawn) | - | ? | -
O=C(CSc1ncnc2ccccc12)c1cccs1 | . | 11µM | .
CCOC(=O)c1c(C)[nH]c(C(=O)CSc2ccc(Cl)cc2)c1C | - | - | -
O=c1[nH]c(Cc2cccs2)nc2scc(-c3ccc(Cl)cc3)c12 | . | - | .
COC(=O)c1nnn(-c2nc(N(C)C)nc(N(C)C)n2)c1C | . | - | .
OC[C@@H]1O[C@@H](n2cnc3c(NC4CCCCC4)ncnc32)[C@@H](O)[C@H]1O | . | . | -
CC1=CC2C(C(C)C)CCC(C)(O)C2CC1 (stereo not drawn) | - | - | .
Cc1ccc(-n2c(=O)c3ccc(C(=O)NCc4ccco4)cc3n(CC(=O)Nc3ccccc3C(F)(F)F)c2=O)cc1 | . | . | -
CCN1CCN(C(=S)NCC2CCCO2)CC1 (stereo not drawn) | . | 0.501µM | .
C[C@H]1Cc2c(COc3ccccc3)nc3c(c2CO1)CN(S(=O)(=O)c1ccc2c(c1)OCCN2C)CC3 | - | -[13.5 µM] | .
COc1ccc(CCNC(=O)CN(c2ccc(C)cc2)S(=O)(=O)c2ccc(OC)cc2)cc1 | . | . | -
S=c1[nH]ncn1/N=C/c1ccccc1 | - | - | -
C=Cn1ccnc1P(=S)(c1ccc2c(c1)c1ccccc1n2CC)c1nccn1C=C | ? | ? | -
SMILES | HPGD inh | ALDH1A1 inh | IMPase inh
Cc1ccc(NC(=O)CCC(=O)c2cccs2)cc1 | - | ? | -
Cn1c(=O)c(-c2ccccc2)nc2cnc(Oc3ccccc3)nc21 | - | ? | .
Cc1noc(C)c1C(=O)N1CCC2(CC1)CCN(C(c1ccccc1)c1ccccc1)CC2 | - | ? | .
N#CC1=C(N)N(c2ccc(F)cc2)C2=C(C1c1ccc(O)cc1)S(=O)(=O)CC2 (stereo not drawn) | . | 11µM | .
O=C(NCCc1c[nH]c2ccccc12)C1CCN(c2nnc(N3CCCC3=O)s2)CC1 | - | 0.32µM | -
Cc1cccc(N/C=C(\[N+](=O)[O-])S(=O)(=O)c2ccccc2)c1 | . | - | .
Cc1cc(NC(=O)c2ccc3c(c2)C(=O)N(Cc2ccccc2)C3=O)no1 | . | - | .
CCOC(=O)c1c(C)oc2c(CC(=O)c3ccccc3)c(Cl)c(O)c(O)c12 | 7.1µM | - | .
CCn1cc(C(=O)N2CCc3ccccc32)c(=O)c2cc(S(=O)(=O)N(C)C3CCCCC3)ccc21 | - | ? | .
COc1ccc(S(=O)(=O)NCc2ccccc2)cc1 | - | ? | -
Cc1ccc(C(=O)N2CCN(C)CC2)cc1S(=O)(=O)N1CCCCC1 | - | ? | -
COc1ccc(CCN(C)C(=O)C2CCN(Cc3cccc(OC)c3OC)CC2)cc1OC | . | - | .
O=C(NCCN1CCOCC1)c1cc2sccc2n1Cc1ccc(Cl)cc1 | 16µM | ? | -[1.84 µM]
COc1cc(/C=C2/C(=O)CNC2=O)ccc1O | . | 13µM | .
CCCCN(C)CCCNC(=O)/C=C1\Sc2ccccc2NC1=O | . | - | .
COc1ccc(Cn2cnc3c(N)c(C)c(C)cc32)cc1 | . | - | .
COc1ccc(CSc2nnc(C)n2N)cc1[N+](=O)[O-] | . | 13µM | .
COc1ccc(-c2nn(CCC(=O)O)cc2/C=C2\SC(N)=NC2=O)cc1 | 11µM | - | -
CCCCCCCCCCCCCCCCOCC(CO)OC (stereo not drawn) | - | - | .
